Screening results from PubChem.
Rows were chosen to be rich in hits. Some 6.1% of all compounds tested hit in one or more screens of this group.
DRD3 antagonist: qHTS of D3 Dopamine Receptor Antagonist: qHTS; max response, negative = inhibition, %; D(3) dopamine receptor (Homo sapiens), P35462; D3R cells, DiscoveRx beta-arrestin luminescence, antagonist mode; stronger effect = lower value; actives 2.5% (n = 360,000); in the data active = max response below about -50%; inconclusive = no clear call, values can overlap the other calls; note: % is set by controls: 0 for no effect and ±100 for the full control effect
Target sequence (P35462 whole entry, looked up): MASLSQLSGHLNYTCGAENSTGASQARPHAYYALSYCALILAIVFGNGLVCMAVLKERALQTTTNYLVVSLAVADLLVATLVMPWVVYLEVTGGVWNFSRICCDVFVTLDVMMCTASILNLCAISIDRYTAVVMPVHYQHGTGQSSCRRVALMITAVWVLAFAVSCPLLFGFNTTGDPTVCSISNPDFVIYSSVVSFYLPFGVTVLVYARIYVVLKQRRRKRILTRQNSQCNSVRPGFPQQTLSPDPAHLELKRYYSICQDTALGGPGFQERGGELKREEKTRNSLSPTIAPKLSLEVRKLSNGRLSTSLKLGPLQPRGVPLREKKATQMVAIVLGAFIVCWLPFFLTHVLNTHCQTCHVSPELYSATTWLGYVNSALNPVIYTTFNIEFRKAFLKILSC
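Cells expressing the human receptor were seeded at 1500 cells/well, incubated overnight at 37 degrees C in 5% CO2, then exposed to library compounds with dopamine controls for 90 minutes at 37 degrees C before luminescent detection.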
D1 antag: Antagonist of Human D 1 Dopamine Receptor: qHTS | actives 3.2% (n = 360,000) | AID 504652, 2011 | HEK293 TREx D1 cells, calcium flux, dopamine EC80; stronger effect = lower value | activity change, negative = inhibition, % at 10 µM; in the data active = activity change below about -30%; note: % is set by controls: 0 for no effect and ±100 for the full control effect
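Inducible Hek293 Trex D1 cells (tetracycline, overnight, 30 C). Calcium dye 30–90 min RT. Antagonist mode: EC80 dopamine added after 180 s compound read.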
D1 potentiator: Potentiators of Human D1 Dopamine Receptor: qHTS; D(1A) dopamine receptor (Homo sapiens), P21728; HEK293 TREx D1 cells, calcium flux, dopamine EC20 potentiation; potentiation, % at 10 µM; actives 0.036% (n = 360,000); AID 504651, 2011; in the data active = potentiation above about 30%; note: 0% is about no effect
DRD3 agonist: qHTS of D3 Dopamine Receptor Agonist: qHTS; D(3) dopamine receptor (Homo sapiens), P35462; max activation, %; D3R DiscoveRx beta-arrestin cells, luminescence, 90 min; actives 0.58% (n = 410,000); in the data active = max activation above about 30%; note: 0% is about no effect
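Cells at 1500/well, incubated overnight, then treated with pinned compounds (dopamine as control) for 90 min at 37 degrees C. DiscoveRx reagent added for 30 - 60 minutes at room temperature; luminescence read.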
D1 ag: Allosteric Agonists of the Human D1 Dopamine Receptor: qHTS. HEK293 T-REx D1 cells, calcium flux, agonist mode. activation, % at 2 µM. actives 1% (n = 360,000). AID 504660, 2011; in the data active = activation above about 30%; note: 0% is about no effect
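Tetracycline-induced HEK293 TREx D1 cells, force-coupled to calcium signalling, were dye-loaded with a no-wash calcium kit. Compound was pin-added after a 10 s baseline. Fluorescence was read kinetically at 1 cycle/s for 180 s, with calcium rises flagged as agonism.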
Active calls of the source: *; ? = inconclusive; . = no result shown.

SMILES | DRD3 antagonist | D1 antag | D1 potentiator | DRD3 agonist | D1 ag
CCN(CC)C(=O)CSc1ncccc1-c1nc2ccccc2[nH]1 | -10.1 | -5.5 | -3.8 | -3.6 | 0.2
CC(=O)N(C(C)=O)N1C(=O)c2cccc3c(N4CCOCC4)ccc(c23)C1=O | -4.8 | -1.8 | -2.9 | -0.6 | 30.6*
C=C(C)c1cccc(C(C)(C)NC(=O)Nc2ccc(C)cn2)c1 | 0.9 | 14.4 | -2.9 | -6.9 | 30.1*
Nc1ccc(C(=O)NC23CC4CC(CC(C4)C2)C3)cc1 | -9.2 | -23.6 | -0.3 | 1.3 | 1.1
CCOC(=O)c1cnc(Nc2nc3ccccc3o2)nc1CSC(=S)N(CC)CC | -60.3* | -2.9 | 0.2 | -7.7 | 2.0
COc1ccc(-c2csc(/C(C#N)=C(\O)CSc3nccn3C)n2)cc1OC | -55.1* | -2.6 | -4.2 | -5.2 | 13.0
S=C(NCc1ccc(Cl)cc1)Nc1ccccc1 | 4.4 | 2.2 | -9.8 | -1.0 | 22.4
C=CCOC1=CS(=O)(=O)N(Cc2ccc(Br)cc2)c2ccc(Br)cc21 | -4.1 | . | . | 41.6* | .
CC(C)c1ccc(NC(=O)CN2C(=O)c3cccc4cccc2c34)cc1 | . | -15.2 | 1.4 | 6.6 | 2.8
CCOC(=O)c1c(C)[nH]c(C(=O)COC(=O)/C=C/c2ccc(OC(F)F)cc2)c1C | 0.1 | -11.2 | -0.9 | 6.8 | 2.1
Cc1ccc2[nH]c(CSc3nnc(NC(=O)c4ccccc4F)s3)cc(=O)c2c1 | . | -32.0* | -0.2 | -7.9 | 0.8
C[C@H](CO)N1C[C@H](C)[C@H](CN(C)C(=O)c2ccccc2F)Oc2ncc(Br)cc2C1=O | 20.7 | . | . | 5.7 | .
CCCCCNCc1ccc(Br)cc1 | ? | -17.0 | -1.1 | -34.9 | 8.1
Cc1cc(OCC(O)CN2CCCC2)cc(C)c1Cl (stereo not given) | -24.6 | -12.3 | -1.0 | -4.9 | 14.2
COc1ccccc1CNC(=O)CN(c1cccc([N+](=O)[O-])c1)S(C)(=O)=O | -5.9 | -34.8* | -3.8 | 3.3 | -0.1
O=[N+]([O-])c1ccc2[nH]ncc2c1 | 10.7 | -43.5* | -8.8 | 0.2 | 4.4
CC(C)C(=O)N1CCN(c2ccc(NC(=O)c3ccc([N+](=O)[O-])o3)cc2Cl)CC1 | ? | -41.2* | -3.9 | -9.5 | 13.2
CCOc1ccc(S(=O)(=O)N2CCN(Cc3nc4ccc(C)cc4o3)CC2)cc1 | . | -10.5 | 0.1 | -14.9 | -0.5
COc1cc(CC(=O)N(C)CC(=O)Nc2cc(C)ccc2C)cc(OC)c1OC | 5.6 | 11.8 | -8.0 | -9.4 | 0.4
COc1ccc(C(NC(=O)c2ccco2)c2ccc(OC)c(OC)c2)cc1 (stereo not given) | -15.0 | -5.2 | 1.2 | -0.1 | 0.1
CCn1c(C(Cc2ccccc2)NC(=O)COC)nc2ccccc21 (stereo not given) | 26.0 | -30.3* | -7.5 | -5.8 | -2.5
Cc1ccc(C)c(OCCCNCc2ccccc2)c1 | -53.6* | -0.9 | 4.3 | -6.3 | 20.1
Cc1ccc(N(Cc2cccs2)C(=O)c2ccc(Br)o2)cc1 | . | -19.0 | -1.8 | -16.6 | 7.6
COC(=O)c1cn(-c2ccccc2)nc1-c1ccc(OC)c(OC)c1 | 31.6 | 6.9 | -5.2 | 12.1 | 2.0
COc1ccccc1C(=O)C1CCCN(Cc2ccc3c(c2)OCCO3)C1 (stereo not given) | -50.2* | -11.5 | -1.2 | -38.3 | 2.5
SMILES | DRD3 antagonist | D1 antag | D1 potentiator | DRD3 agonist | D1 ag
CCOc1ccccc1N(CC(=O)NCCc1ccc(OC)cc1)S(=O)(=O)c1ccc(C)cc1 | -13.0 | . | . | 1.4 | .
COc1ccc(/C=C\c2onc(C)c2S(=O)(=O)N2CCC(C(=O)Nc3ccccc3OC)CC2)cc1 | . | -20.1 | 0.3 | 1.5 | 8.9
CCCCn1c(N)c(N(CC)C(=O)c2c(CC)noc2C)c(=O)[nH]c1=O | 0.0 | -13.7 | -7.0 | -3.4 | 2.8
CC(=O)c1cn(CCOc2ccccc2C)c2ccccc12 | 29.0 | -38.0* | -7.3 | 11.8 | 17.7
CC(C)N(Cc1ccccc1)S(=O)(=O)c1ccc(Cl)nc1 | 7.1 | -40.7* | -8.5 | -2.6 | -0.5
O=C(NC(c1ccc(Cl)cc1)c1cnccn1)C1CCN(Cc2ccccc2)CC1 (stereo not given) | 18.7 | . | . | -15.2 | .
Cc1cc(OCCOCCNCc2ccccc2)ccc1C(C)C | 16.8 | -7.5 | -2.9 | -1.2 | 63.0*
O=C(Nc1ccccc1)NC1CCN(Cc2ccccc2)CC1 | . | 2.2 | -2.2 | . | 8.0
COCCNc1nc(-c2cc(C)n(CCc3ccc(OC)cc3)c2C)cs1 | -0.3 | -6.7 | -2.7 | -1.2 | 1.0
CC(C)(CO)NC12CC3CC(CC(C3)C1)C2 | -13.7 | -9.6 | -1.1 | 1.4 | 3.3
COc1ccc(N2CCN(C3CCN(S(=O)(=O)c4ccc(F)cc4)CC3)CC2)cc1 | -13.6 | -3.4 | -0.8 | 3.5 | 3.1
COc1ccc(S(=O)(=O)N2CCC(N3CCN(Cc4ccc(F)cc4)C(=O)C3=O)CC2)cc1 | . | -35.9* | 1.0 | -6.9 | 2.4
Cc1cc(Cl)ccc1NC(=S)NCc1ccccc1Cl | 2.0 | -32.4* | -6.9 | 2.3 | 20.2
CCCCCCCCCCCC(=O)NC(Cc1ccc(OC)c([N+](=O)[O-])c1)C(=O)O (stereo not given) | 1.3 | -48.2* | -10.4 | 7.5 | 137.1*
COc1cc(NC(=O)C(OC(=O)CNC(=O)c2ccccc2)c2ccccc2)c(OC)cc1Cl (stereo not given) | . | 2.7 | -1.1 | . | 0.6
CC(=O)N1CCC(N(CCN2CCOCC2)C(=S)Nc2ccc(C)cc2)CC1 | 3.5 | -2.0 | -1.8 | 3.9 | 1.5
CC(=O)c1cn(-c2ccc(Cl)cc2)c(=O)[nH]c1=O | 3.3 | -32.5* | -1.4 | -4.7 | -0.4
COC(=O)c1cccc2c1NC(=O)C2=O | -74.9* | -22.9 | -6.5 | -13.7 | 1.2
COc1ccc(NC(=O)c2cc3c(=O)n(C)c4ccccc4c3s2)cc1Cl | . | -67.9* | 4.5 | -19.0 | 0.8
CCCCN(CC)CCCNC(=O)C1CCN(c2nc3ccc(CC)cc3s2)CC1 | . | -61.7* | 6.2 | -9.9 | 78.9*
Nc1ccccc1SCC(=O)Nc1ccc2c(c1)OCO2 | -4.9 | 3.5 | -4.3 | -3.2 | 1.1
COc1cccc(CC2(CO)CCN(Cc3ccc4cccc(F)c4n3)CC2)c1 | -82.2* | 3.2 | -1.1 | -17.3 | 6.6
CCc1ccc(NC(=O)N2CC=C(c3c[nH]c4ccccc34)CC2)cc1 | . | -18.9 | 2.2 | -15.4 | 2.9
